# Test results taken from paper PMC12136788.
# Substitutions are numbered along the chain they refer to. In all, about 5,800 sequences were measured (“enrichment r”: median about 0.68, highest 2% from about 11 on). What follows is part of a selection rich in the highest values, with near analogues and random picks from the rest.
# T1: UNK ZnF1-6 (called full-length) (human, UniProt Q9C0B0 30-357)
# T1 sequence: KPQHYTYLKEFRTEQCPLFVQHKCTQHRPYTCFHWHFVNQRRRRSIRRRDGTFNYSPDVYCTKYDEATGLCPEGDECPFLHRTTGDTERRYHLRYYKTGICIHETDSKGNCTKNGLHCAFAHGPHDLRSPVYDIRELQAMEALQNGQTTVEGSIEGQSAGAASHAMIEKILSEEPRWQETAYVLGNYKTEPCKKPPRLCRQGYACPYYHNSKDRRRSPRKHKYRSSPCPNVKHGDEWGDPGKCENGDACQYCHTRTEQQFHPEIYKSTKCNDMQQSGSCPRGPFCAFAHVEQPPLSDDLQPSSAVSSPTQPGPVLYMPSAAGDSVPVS
# B1: chr17:44352837:44352938:+|3pUTR|ENSG00000030582|unk|total|mutant (ssRNA)
# RNA: GGGAGUUCUACAGUCCGACGAUCCUGAAGACUCUGCAGCCCUCGGGACCCCACUCGGAGGGUGCCCUCUGCUCAGGCCUCCCCCGCACCUCCCCCUAACCAAAUUCUCCCUGGACCCCAUUCUGAGCUCCCCAUCACCAUGGGCAACAGAGGAUUGAGCAUCA
# B2: ENSG00000107863:be:win_1351|CDS|ENSG00000107863|bound_else_gene|NA|bound_elsewhere_windowed (ssRNA)
# RNA: GGGAGUUCUACAGUCCGACGAUCGUCCAGAUACGGCAACGCAGUGUGUCCCAAGAAAGACUGGAAGAUUCUGUGCUAAUGAAGUAUUGUCCAAGAAGUGCAUCUCAAGGAGCACUGACGUCUCCAUCUGUUAGUUUUAGUAAUCAACAGAGGAUUGAGCAUCA
# B3: chr10:75150949:75151073:+|CDS|ENSG00000156671|unk|FALSE|unique (ssRNA)
# RNA: GGGAGUUCUACAGUCCGACGAUCUGUUCGAAGAUUGGACCCAGAAUACUGGAAGACUAUACUGAGUUGUAUAUAUGUUUUUAUAGUAUUUGGAUUUACAUCUUUCAUUAUGGUUAUAGUCCAUGAGCGAGUGCCUGACAUGCACAACAGAGGAUUGAGCAUCA
# B4: ENSG00000107863:be:win_4151|CDS|ENSG00000107863|bound_else_gene|NA|bound_elsewhere_windowed (ssRNA)
# RNA: GGGAGUUCUACAGUCCGACGAUCAUUCAGCUACUAGUGACUCAACAAAAUCUAAGGGUUCUUGGGGAUCUGGAAAGGAUCAGUAUAGCAGGGAACUGCUUGUGUCCUCCAUCUUUGCAGCUGCUAGUCGCAAGAGGAAGAAGCCAACAGAGGAUUGAGCAUCA
# B5: chr2:224001733:224001845:-|CDS|ENSG00000135919|unk|total|mutant (ssRNA)
# RNA: GGGAGUUCUACAGUCCGACGAUCGGCCUCUGUGACGCUGCCUUCCAUCUGCUCCCACUUCAAUCCUCUGUCUCUCGAGGAACCCGGCUCCAACACGGGGAUCCAGGUUUUCAAUCAGAUUGUGAAGUCGAGGCCUCAUGACAACAACAGAGGAUUGAGCAUCA
# B6: chr12:122341087:122341188:-|CDS|ENSG00000130779|unk|FALSE|bound_elsewhere (ssRNA)
# RNA: GGGAGUUCUACAGUCCGACGAUCAGAAUUUGCUGAACUAAAAACACAAAUAGAGAAAAUGAGACUAGAUUACCAACACGAAAUAGAAAAUUUGCAGAAUCAACAAGACUCUGAACGGGCUGCCCAUGCUAAAGAGAUGGAAGCCAACAGAGGAUUGAGCAUCA
# B7: chr20:13714314:13714426:-|3pUTR|ENSG00000089048|unk|FALSE|unique (ssRNA)
# RNA: GGGAGUUCUACAGUCCGACGAUCUUUUUCUAGCCAUAAAGGAUGGAAGUCAAGAACUUUUUGUUGUUUAGUCAUGUUAAGUAUAGUUUAUGAAAUUAACUUGUAAAUAAAAGUGUAAAAUAUUUUCAUUAUUUUGUAUAGCACCAACAGAGGAUUGAGCAUCA
# B8: chr7:107202531:107202632:-|3pUTR|ENSG00000164597|msi1|total|mutant (ssRNA)
# RNA: GGGAGUUCUACAGUCCGACGAUCUAUUCUGAGAACUCAUAAAUAAAAUUCAGCCAAGAUUAAUCAAUCAAUCAAUCAAUCAGCCGACGUCAGAGAUAAGCAACUUUUUUUUCCAUUUAUUUGAAAUAAUAUACAAGAAUACCGCAACAGAGGAUUGAGCAUCA
# B9: chr8:58582127:58582250:+|3pUTR|ENSG00000137575|unk|FALSE|bound_elsewhere (ssRNA)
# RNA: GGGAGUUCUACAGUCCGACGAUCUUCAUAUUACUUUAGUUCUAUAGCAUACUUGCAUCUUUAACAUGCUAUCAUAGUACAUUUAGAAUGAUUGCCUUUGAUUUUUUUUUUAAAUUCUGUGUGUGUGUGUGUAAAAUGCCAAUUCAACAGAGGAUUGAGCAUCA
# B10: chr10:11920118:11920232:-|3pUTR|ENSG00000151461|unk|FALSE|unique (ssRNA)
# RNA: GGGAGUUCUACAGUCCGACGAUCGUAGUAUAUUUAGUCGGAGAGCACAUCUGUAUGCGACAACUUGAUUACAUCUUUUUUUCUAGCUAUUUUGCAUUUUUUCUUUUACCAUGUUUCAGUUUCUGCAUGUAGAUUUAAAUAAAACAACAGAGGAUUGAGCAUCA
# B11: chr3:68976711:68977116:-|CDS|ENSG00000163378|control|control|control (ssRNA)
# RNA: GGGAGUUCUACAGUCCGACGAUCCUUUUUAGGAAUACCAAAGUUUUCAACUUUUUCAGCUUUAGAAUUUGUAAAUAUUUUUGUAGAAUAUCAUAUGACUGUAAUUCCAGAGUGUUCCAACUUGUUUAUGAUAUAUUUGGGUAACAACAGAGGAUUGAGCAUCA
# B12: chr13:52036708:52036809:-|3pUTR|ENSG00000197168|unk|FALSE|unique (ssRNA)
# RNA: GGGAGUUCUACAGUCCGACGAUCGUAGAACUUUUGAAUAUAGCCAUUAAUAUUUUUACUUUAAAGUUUCUAUUAAGAAAUCUUAGGCCGGGCAGUCUCAUCACUUUGGGAGGCCAAGGCAGGCAGAUCAUGAGGUCAGGAGUUCAACAGAGGAUUGAGCAUCA
# B13: ENSG00000070961:be:win_5751|3pUTR|ENSG00000070961|bound_else_gene|NA|bound_elsewhere_windowed (ssRNA)
# RNA: GGGAGUUCUACAGUCCGACGAUCCUAAAAAUUGACCCUAUCAACUGGAGAGCCCACAAGGCAUAGGGAAUAGAGAAAAGGGAAAUGUUUUCAGUUUUCUUUUUUAUUUUGGUUAUGCUUAAAUAUGAAUGUAAUUACCAAAAGCAACAGAGGAUUGAGCAUCA
# B14: chr21:14371318:14371404:-|3pUTR|ENSG00000155304|msi1_unk|FALSE|overlapping (ssRNA)
# RNA: GGGAGUUCUACAGUCCGACGAUCUAUGAAUAACAAUCUGAAGUCUUUUCAUAAAAAAAAUUAAUAAACUUUAGUUGUACAUUUAGCCAGUGUUAUUUGAAGUAUGUAACUUUUAAAAUAUUAAGUGUCUUGUAUGAUUAGAAUCAACAGAGGAUUGAGCAUCA
# B15: chr13:52036708:52036809:-|3pUTR|ENSG00000197168|unk|total|mutant (ssRNA)
# RNA: B12 RNA with U25C, A26C, U40C, A41C, U83C, A84C
# B16: chr6:152987361:152990084:-|three_prime_utr|ENSG00000112031|control|control|control (ssRNA)
# RNA: GGGAGUUCUACAGUCCGACGAUCAGAUUAUCUACUGGAUGAACUUGUACAGUCAUUGAAGGAAUACGCCGAUUAUGAAUCUUUAGUAGAAAUUAUUUCCCAAAAAGUUUAAGUUGAUUUGUUAUUUAUAGACUUUCGUAGCUUCAACAGAGGAUUGAGCAUCA
# B17: chr12:39553730:39553837:-|3pUTR|ENSG00000173208|unk|FALSE|unique (ssRNA)
# RNA: GGGAGUUCUACAGUCCGACGAUCGAAGUAUGUUAAGCUAAGCACAGAGAAAAAAAGGCAGCAAGACAUGUUUUAUAAGAUUUUAGCAUUAAGGAAGUAUAUGAUCUGACUUUUCAGAAGAAAAUAAACAAAUGCAUUAUGUAACAACAGAGGAUUGAGCAUCA
# B18: chr10:62806226:62806343:+|3pUTR|ENSG00000181915|unk|FALSE|unique (ssRNA)
# RNA: GGGAGUUCUACAGUCCGACGAUCCUACCCCUUAGUUAAAUAGGGUUUAUUUUCCACUCAUGCCCUUAUGCCUUUUUUUCUUAUAGUUUUUUAACUUAUUGACUGUGCAUGACCCAGUGGUUUGAAUUGUUUUUAGUUCAAGUCCAACAGAGGAUUGAGCAUCA
# Target: T1, UNK ZnF1-6 (called full-length)
# Assay: nsRBNS (natural sequence RNA bind-n-seq); RBNS binding buffer (assumed for nsRBNS): 25 mM Tris pH 7.5, 150 mM KCl, 3 mM MgCl2, 0.01% Triton X-100, 500 ug/ml BSA, 20 U/ml SUPERase-In, 4 C; UNK is unkempt and MSI1 is Musashi-1; names of the RNAs are library labels; protein concentration not given here; high values mean tight binding
row,Binder,binding signal
1,B1,0.732 enrichment R
2,B2,4.38 enrichment R
3,B3,0.389 enrichment R
4,B4,0.489 enrichment R
5,B5,0.666 enrichment R
6,B6,8.87 enrichment R
7,B7,62.3 enrichment R
8,B8,1.94 enrichment R
9,B9,5 enrichment R
10,B10,21.9 enrichment R
11,B11,9.89 enrichment R
12,B12,21 enrichment R
13,B13,0.412 enrichment R
14,B14,1.48 enrichment R
15,B15,2.85 enrichment R
16,B16,1.84 enrichment R
17,B17,0.997 enrichment R
18,B18,15.8 enrichment R
